PubChem BioAssay (NCATS)
Records with an inconclusive call do not appear. The source made the active and inactive calls. Calls come from the whole dose curve; as a rule, active = well fitted curve in the direction sought with a large enough effect; inconclusive = small, poorly fitted or top-dose-only effect, or another doubt; inactive = no such curve, though single readings can be large; an effect the other way counts as inactive or inconclusive.

Legend:
[1] = OV-KATE Cancer Cell Toxicity qHTS against the NCATS CANVASS Library (AID 1347345)
In short: (§1)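 1000 cells/well; 4 h settle; 11-pnt titration; 72 h, 37 degrees C, 5% CO2; CellTiter-Glo, 15min RT; luminescence read.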

[2] = HPAF-II Cancer Cell Toxicity qHTS against the NCATS CANVASS Library (AID 1347346); note: nearly all actives have a fitted effect of over 55% in size
In short: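 HPAF-II cells at 1000 cells/well were treated with an 11-point concentration series for 72 hours at 37 degrees C. Viability read by CellTiter-Glo luminescence.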

[3] = UWB1.289 Cancer Cell Toxicity qHTS against the NCATS CANVASS Library (AID 1347347); note: nearly all actives have a fitted effect of over 60% in size
In short: as §1

[4] = OV-SAHO Cancer Cell Toxicity qHTS against the NCATS CANVASS Library (AID 1347348); note: nearly all actives have a fitted effect of over 55% in size
In short: as §1

[5] = Panc-1005 Cancer Cell Toxicity qHTS against the NCATS CANVASS Library (AID 1347349); note: nearly all actives have a fitted effect of over 60% in size
In short: as §1

[6] = SW1088 Cancer Cell Toxicity qHTS against the NCATS CANVASS Library (AID 1347350); note: nearly all actives have a fitted effect of over 75% in size
In short: as §1

[7] = U-118MG Cancer Cell Toxicity qHTS against the NCATS CANVASS Library (AID 1347351)
In short: as §1

[8] = COV-362 Cancer Cell Toxicity qHTS against the NCATS CANVASS Library (AID 1347352)
In short: (§2)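 Cells at 1000/well were given compound 4 h after plating in an 11-point series. Viability was read by CellTiter-Glo luminescence after 72 h at 37 degrees C.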

[9] = A2780 Cisplatin Sensitive Ovarian Cancer Cell Toxicity qHTS against the NCATS CANVASS Library (AID 1347353); details: A2780 ovarian cancer viability, ATPLite luminescence, 72 h; at 91.4 µM (top of the series) unless noted; note: nearly all actives have a fitted effect of over 60% in size
In short: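 A2780 cells, 750/well, settled 4 h at 37 °C, then treated with an 11-point compound series for 72 h. Viability was read as ATPLite luminescence after 10 min at room temperature, with bortezomib as control.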

[10] = UWB1.289-WTBRCA1 Cancer Cell Toxicity qHTS against the NCATS CANVASS Library (AID 1347354)
In short: as §2

[11] = HEK-293 Cancer Cell Toxicity qHTS against the NCATS CANVASS Library (AID 1347355); details: outcome: dose series up to 46.1 µM; note: nearly all actives have a fitted effect of over 65% in size
In short: as §2

[12] = HPAF-II 24hr Apoptosis Induction qHTS against the NCATS CANVASS Library (AID 1347356)
In short: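 HPAF-II cells (500/well) exposed to compounds in 11-point series for 24 h at 37 degrees C; caspase-3/7 activity read by Caspase-Glo luminescence after 15 min at room temperature. Doxorubicin titration as control.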

[13] = HEK293 18hr Apoptosis Induction qHTS against the NCATS CANVASS Library (AID 1347357)
In short: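 HEK293 cells (500 per well, DMEM with 10% FBS) were treated with natural products, incubated 18 hours at 37 degrees C, then caspase-3/7 activity was read by Caspase-Glo luminescence after 15 min at room temperature.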

[14] = HPAF-II 12hr Apoptosis Induction qHTS against the NCATS CANVASS Library (AID 1347358)
In short: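 HPAF-II cells, 500/well in DMEM + 10% FBS, exposed 12 hours at 37 degrees C to compound (11-point). Caspase-Glo 3/7 added for 15 min at room temperature; luminescence reflects caspase-3/7 activity.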

[15] = HEK293 24hr Apoptosis Induction qHTS against the NCATS CANVASS Library (AID 1347359)
In short: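 HEK293 cells (500/well, DMEM + 10% FBS) were exposed to compounds in an 11-point series for 24 hours at 37 degrees C, then caspase-3/7 activity was read by Caspase-Glo DEVD luciferase luminescence after 15 min.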

[16] = HPAF-II 18hr Apoptosis Induction qHTS against the NCATS CANVASS Library (AID 1347360)
In short: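 HPAF-II cells (500/well, DMEM + 10% FBS) were exposed to compounds for 18 hours at 37 degrees C. Caspase-3/7 activity was then read by Caspase-Glo 3/7 luminescence after 15 min at room temperature.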

[17] = HEK293 12hr Apoptosis Induction qHTS against the NCATS CANVASS Library (AID 1347361)
In short: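 Read-out: Caspase-Glo 3/7 luminescence (DEVD substrate), 15 min RT. Preceded by 12 h compound exposure of HEK293, 500 cells/well, 11-pt qHTS titration; doxorubicin titration as control.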

[18] = tested on: NAD(P)H diaphorase (Clostridium kluyveri); test: Diaphorse counterscreen qHTS: Assay Interference Panel against the NCATS CANVASS Library (AID 1347362)
In short: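 Clostridium kluyveri diaphorase in PBS with 0.01% Tween-20 was preincubated 15 min at room temperature in the dark with compounds (11-point series). Resorufin fluorescence (ex 525/20, em 598/25) was read 5 min after adding resazurin/NADH.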

[19] = target: Luciferin 4-monooxygenase (Photinus pyralis) (UniProt P08659); test: Firefly luciferase counterscreen qHTS: Assay Interference Panel against the NCATS CANVASS Library (AID 1347363)
Sequence of Luciferin 4-monooxygenase (Photinus pyralis) (P08659 whole entry, looked up): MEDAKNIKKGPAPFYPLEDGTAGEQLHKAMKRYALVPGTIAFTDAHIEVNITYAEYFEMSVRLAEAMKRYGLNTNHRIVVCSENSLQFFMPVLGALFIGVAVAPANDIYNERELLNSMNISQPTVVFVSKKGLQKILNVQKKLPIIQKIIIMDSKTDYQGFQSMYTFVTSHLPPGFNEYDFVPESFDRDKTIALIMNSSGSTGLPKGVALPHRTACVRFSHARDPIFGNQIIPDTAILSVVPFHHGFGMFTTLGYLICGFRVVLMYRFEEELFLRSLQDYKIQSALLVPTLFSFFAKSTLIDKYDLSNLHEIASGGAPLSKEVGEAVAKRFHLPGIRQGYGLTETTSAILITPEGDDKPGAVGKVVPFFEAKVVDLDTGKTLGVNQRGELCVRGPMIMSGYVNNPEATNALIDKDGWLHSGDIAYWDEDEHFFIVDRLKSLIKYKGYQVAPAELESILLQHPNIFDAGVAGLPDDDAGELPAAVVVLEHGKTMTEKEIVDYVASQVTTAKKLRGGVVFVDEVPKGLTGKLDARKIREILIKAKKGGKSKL
In short: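 Purified P. pyralis luciferase was added to compounds (11-point series) preincubated 15 min at room temperature with substrate containing 0.013 mM D-luciferin and 0.013 mM ATP; luminescence was read after 5 min.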

[20] = KB-8-5-11 Cancer Cell Toxicity qHTS against the NCATS CANVASS Library (AID 1347364); note: nearly all actives have a fitted effect of over 75% in size
In short: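 KB-8-5-11 cells, 500/well in DMEM + 10% FBS, given compounds in an 11-point series. Incubated 72 h at 37 °C. Viability by CellTiter-Glo luminescence. Confirmation also run with 1 uM tariquidar.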

Measured: outcome

COc1ccc2[nH]cc(CCN)c2c1
inactive: [1] | [2] | [3] | [4] | [5] | [6] | [7] | [8] | [9] inactive [at 46.1 µM] | [10] | [11] | [12] | [13] | [14] | [15] | [16] | [17] | [18] | [19] | [20]

O=C1C[C@@H]2OCC=C3CN4CC[C@]56c7ccccc7N1[C@H]5[C@H]2[C@H]3C[C@H]46
inactive: all assays above
